Measurements: PubChem BioAssay AID1159580 (chemical genetic matrix, 2015)
Among all 5,500 compounds or so, about 2,000 (36%) were called active. Roughly 18% stayed inconclusive and do not appear here. Rule as the data show it: active = normalized growth mostly below about 0.91 (no sharp cut-off); inconclusive = no clear call, values can overlap the other calls; inactive = mostly above about 0.92. The list shows a part of the results.

Test: chemical genetic growth profiling, strain panel (AID 1159580);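 also: tested at 20 µM; growth read once vehicle control cultures reached saturation at 30 °C; 1 = growth at the plate median or of vehicle wells; lower values mean less growth of the strain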
Conditions: growth OD

Measured: normalized growth

C=C1C(=O)O[C@@H]2C[C@@]3(C)CCC[C@H](C)C3=C[C@H]12
active: S. cerevisiae deletion strains, locus YKL085W, strain MDH1 (second series), hits give low values 0.909 | S. cerevisiae deletion strains, locus YKL085W, strain MDH1, hits give low values 0.909 | S. cerevisiae deletion strains, locus YKL160W, strain elf1, hits give low values 0.78 | S. cerevisiae deletion strains, locus YKR001C, strain vps1, hits give low values 0.496 | S. cerevisiae deletion strains, locus YKR026C, strain gcn3, hits give low values 0.893 | S. cerevisiae deletion strains, locus YKR091W, strain srl3, hits give low values 0.913 | S. cerevisiae deletion strains, locus YLL001W, strain dnm1, hits give low values 0.842 | S. cerevisiae deletion strains, locus YLL026W, hits give low values 0.869 | S. cerevisiae deletion strains, locus YLL041C, strain sdh2, hits give low values 0.888 | S. cerevisiae deletion strains, locus YLR027C, strain aat2, hits give low values 0.827 | S. cerevisiae deletion strains, locus YLR039C, strain RIC1, hits give low values 0.221 | S. cerevisiae deletion strains, locus YLR221C, strain rsa3, hits give low values 0.751 | S. cerevisiae deletion strains, locus YLR258W, strain gsy2, hits give low values 0.819 | S. cerevisiae deletion strains, locus YLR262C, strain YPT6 (second series), hits give low values 0.259 | S. cerevisiae deletion strains, locus YLR262C, strain YPT6, hits give low values 0.268 | S. cerevisiae deletion strains, locus YLR268W, strain sec22, hits give low values 0.668 | S. cerevisiae deletion strains, locus YLR320W, strain mms22, hits give low values 0.597 | S. cerevisiae deletion strains, locus YLR330W, strain CHS5, hits give low values 0.848 | S. cerevisiae deletion strains, locus YLR342W, strain FKS1, hits give low values 0.885 | S. cerevisiae deletion strains, locus YLR357W, strain rsc2, hits give low values 0.662 | S. cerevisiae deletion strains, locus YLR370C, strain arc18, hits give low values 0.899 | S. cerevisiae deletion strains, locus YLR371W, strain rom2, hits give low values 0.646 | S. cerevisiae deletion strains, locus YLR384C, strain iki3, hits give low values 0.87 | S. cerevisiae deletion strains, locus YLR418C, strain cdc73, hits give low values 0.31 | S. cerevisiae deletion strains, locus YML016C, strain PPZ1, hits give low values 0.85 | S. cerevisiae deletion strains, locus YML120C, strain ndi1, hits give low values 0.818 | S. cerevisiae deletion strains, locus YML124C, strain tub3, hits give low values 0.896 | S. cerevisiae deletion strains, locus YMR058W, strain fet3, hits give low values 0.8 | S. cerevisiae deletion strains, locus YMR125W, strain sto1, hits give low values 0.669 | S. cerevisiae deletion strains, locus YMR129W, hits give low values 0.847 | S. cerevisiae deletion strains, locus YMR205C, strain PFK2, hits give low values 0.653 | S. cerevisiae deletion strains, locus YMR223W, strain ubp8, hits give low values 0.815 | S. cerevisiae deletion strains, locus YMR231W, strain pep5, hits give low values 0.859 | S. cerevisiae deletion strains, locus YNL071W, strain lat1, hits give low values 0.377 | S. cerevisiae deletion strains, locus YNL153C, strain GIM3, hits give low values 0.868 | S. cerevisiae deletion strains, locus YNL209W, strain ssb2, hits give low values 0.902 | S. cerevisiae deletion strains, locus YNL233W, strain BNI4, hits give low values 0.828 | S. cerevisiae deletion strains, locus YNL248C, strain rpa49, hits give low values 0.617 | S. cerevisiae deletion strains, locus YNL271C, strain bni1, hits give low values 0.855 | S. cerevisiae deletion strains, locus YNL307C, strain MCK1, hits give low values 0.737 | S. cerevisiae deletion strains, locus YNL322C, strain KRE1 (second series), hits give low values 0.902 | S. cerevisiae deletion strains, locus YNR049C, strain mso1, hits give low values 0.903 | S. cerevisiae deletion strains, locus YNR052C, strain pop2, hits give low values 0.875 | S. cerevisiae deletion strains, locus YOL147C, strain pex11, hits give low values 0.921 | S. cerevisiae deletion strains, locus YOR001W, strain rrp6, hits give low values 0.807 | S. cerevisiae deletion strains, locus YOR069W, strain VPS5, hits give low values 0.915 | S. cerevisiae deletion strains, locus YOR070C, strain gyp1, hits give low values 0.856 | S. cerevisiae deletion strains, locus YOR080W, strain dia2, hits give low values 0.908 | S. cerevisiae deletion strains, locus YOR083W, strain WHI5, hits give low values 0.82 | S. cerevisiae deletion strains, locus YOR106W, strain vam3, hits give low values 0.752 | S. cerevisiae deletion strains, locus YOR144C, strain elg1, hits give low values 0.927 | S. cerevisiae deletion strains, locus YOR184W, strain ser1, hits give low values 0.577 | S. cerevisiae deletion strains, locus YOR265W, strain rbl2, hits give low values 0.883 | S. cerevisiae deletion strains, locus YOR270C, strain vph1, hits give low values 0.583 | S. cerevisiae deletion strains, locus YOR290C, strain snf2, hits give low values 0.785 | S. cerevisiae deletion strains, locus YPL051W, strain arl3, hits give low values 0.73 | S. cerevisiae deletion strains, locus YPL055C, strain LGE1, hits give low values 0.722 | S. cerevisiae deletion strains, locus YPL078C, strain atp4, hits give low values 0.791 | S. cerevisiae deletion strains, locus YPL106C, strain sse1, hits give low values 0.521 | S. cerevisiae deletion strains, locus YPL240C, strain hsp82, hits give low values 0.825 | S. cerevisiae deletion strains, locus YPR119W, strain clb2, hits give low values 0.907 | S. cerevisiae deletion strains, locus YPR163C, strain tif3, hits give low values 0.749 | S. cerevisiae deletion strains, locus YPR167C, strain met16, hits give low values 0.899 | S. cerevisiae strains, strain wild type, hits give low values 0.882
inactive: S. cerevisiae deletion strains, locus YJR043C, strain POL32, hits give low values 0.88 | S. cerevisiae deletion strains, locus YJR066W, strain TOR1, hits give low values 0.939 | S. cerevisiae deletion strains, locus YKL009W, strain mrt4, hits give low values 1.01 | S. cerevisiae deletion strains, locus YKL068W, hits give low values 0.946 | S. cerevisiae deletion strains, locus YKL190W, strain CNB1, hits give low values 0.934 | S. cerevisiae deletion strains, locus YLR058C, strain SHM2, hits give low values 0.898 | S. cerevisiae deletion strains, locus YLR102C, strain apc9, hits give low values 0.942 | S. cerevisiae deletion strains, locus YLR113W, strain HOG1, hits give low values 0.991 | S. cerevisiae deletion strains, locus YLR342W, strain FKS1 (second series), hits give low values 0.864 | S. cerevisiae deletion strains, locus YML032C, strain rad52, hits give low values 0.923 | S. cerevisiae deletion strains, locus YMR078C, strain ctf18, hits give low values 0.915 | S. cerevisiae deletion strains, locus YMR307W, strain GAS1, hits give low values 0.654 | S. cerevisiae deletion strains, locus YNL067W, strain RPL9B, hits give low values 0.896 | S. cerevisiae deletion strains, locus YNL183C, strain NPR1, hits give low values 0.959 | S. cerevisiae deletion strains, locus YNL250W, strain rad50, hits give low values 0.949 | S. cerevisiae deletion strains, locus YNL298W, strain CLA4, hits give low values 0.943 | S. cerevisiae deletion strains, locus YOL006C, strain TOP1, hits give low values 0.598 | S. cerevisiae deletion strains, locus YOL012C, strain htz1 0.342 | S. cerevisiae deletion strains, locus YOR061W, strain CKA2, hits give low values 0.925 | S. cerevisiae deletion strains, locus YOR136W, strain idh2, hits give low values 0.942 | S. cerevisiae deletion strains, locus YOR231W, strain MKK1, hits give low values 1.01 | S. cerevisiae deletion strains, locus YOR316C, strain cot1, hits give low values 0.939 | S. cerevisiae deletion strains, locus YPL256C, strain CLN2, hits give low values 0.949 | S. cerevisiae deletion strains, locus YPR141C, strain kar3, hits give low values 0.926 | S. cerevisiae deletion strains, strain wtn01, hits give low values 0.909
